From PubChem BioAssay (Tox21)
Values joined by “and” are separate entries in the source; they are usually repeats but may differ in a detail not shown here. Equal entries are not always repeated. Results filed as inconclusive are left out. Entries that show only a call come without a potency. Where a structure was tested more than once in an assay, its records may differ in their call. Active and inactive are the calls of the source. Unless noted, calls come from the whole dose curve; as a rule, active = well fitted curve in the direction sought with a large enough effect in the repeat runs; inconclusive = weak or mixed curves; inactive = no such curve, though single readings can be large; an effect the other way counts as inactive or inconclusive.

What was measured:
[1] = qHTS assay to identify small molecule antagonists of the thyroid receptor (TR) signaling pathway - cell viability counter screen (AID 743064); note: nearly all actives have a fitted effect of over 50% in size; note: potency is the fitted concentration of half-maximal effect
Method in brief: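 In-well cytotoxicity read by CellTiter-Fluor (30 min, 37 C) following 23.5 h exposure of GH3 cells bearing a TRE-luciferase sensor. Compounds were added alongside 1 nM (final) T3 to drive TR transactivation.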

[2] = qHTS assay to identify small molecule antagonists of the thyroid receptor (TR) signaling pathway (AID 743065); note: nearly all actives have a fitted effect of over 55% in size; note: potency is the fitted concentration of half-maximal effect
Method in brief: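 GH3.TRE-Luc rat pituitary cells (two TREs driving luciferase) were dosed with compound, then stimulated with 1 nM T3 (final) for 23.5 h at 37 C. ONE-Glo luminescence was the read-out, with CellTiter-Fluor fluorescence as the cytotoxicity counter-screen.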

[3] = tested on: thyroid hormone receptor (rat, GH3 cells); assay: qHTS assay to identify small molecule agonists of the thyroid receptor (TR) signaling pathway (AID 743066; calls by dose curve)
[4] = qHTS assay to identify small molecule antagonists of the estrogen receptor alpha (ER-alpha) signaling pathway - cell viability counter screen (AID 743074; calls by dose curve;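 note: HEK293 cells carrying ER-alpha-UAS-bla reporter stimulated with 17beta-estradiol; nearly all actives have a fitted effect of over 45% in size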)
[5] = qHTS assay to identify small molecule antagonists of the estrogen receptor alpha (ER-alpha) signaling pathway using the BG1 cell line - cell viability counter screen (AID 743081);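 note: compound given together with 17beta-estradiol as the ER stimulus; series mostly up to about 70 µM; nearly all actives have a fitted effect of over 45% in size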
Aromatase (Homo sapiens) = Aromatase (Homo sapiens) (UniProt P11511); assay: qHTS assay to identify aromatase inhibitors (AID 743083); note: series mostly up to about 70 µM; nearly all actives have a fitted effect of over 55% in size
[6] = qHTS assay to identify aromatase inhibitors - cell viability counter screen (AID 743084);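 note: cells stimulated with testosterone during compound exposure; nearly all actives have a fitted effect of over 55% in size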
[7] = molecular target: Aryl hydrocarbon receptor (Homo sapiens) (UniProt P35869); assay: qHTS assay to identify small molecule that activate the aryl hydrocarbon receptor (AhR) signaling pathway (AID 743085); note: nearly all actives have a fitted effect of over 15% in size; note: potency is the fitted concentration of half-maximal effect;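 for activation: HG2L7.5c1 human HepG2 liver cells with stably integrated DRE-driven firefly reporter; series mostly up to about 70 µM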
Method in brief: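 Luminescence (ONE-Glo) from a dioxin-responsive-element luciferase reporter in HG2L7.5c1 HepG2 cells after 24 hr compound exposure at 37C; viability measured by CellTiter-Fluor fluorescence beforehand.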

[8] = qHTS assay to identify small molecule that activate the aryl hydrocarbon receptor (AhR) signaling pathway - cell viability counter screen (AID 743086);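 note: HepG2 liver cells carrying the AhR DRE luciferase reporter; series mostly up to about 70 µM; nearly all actives have a fitted effect of over 45% in size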
Method in brief: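 HepG2-AhR-luc (HG2L7.5c1) cells, 4000/well, treated 24 h at 37 C with compound; viability measured as CellTiter-Fluor fluorescence after 30 min in the same wells as the luciferase read.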

[9] = molecular target: Peroxisome proliferator-activated receptor gamma (Homo sapiens) (UniProt P37231); assay: qHTS assay to identify small molecule agonists of the peroxisome proliferator-activated receptor gamma (PPARg) signaling pathway (AID 743094; active = well fitted activation curve with a large enough effect in the signal ratio in the repeat runs, not every such curve was filed as active; the % refers to the signal ratio)
Method in brief: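 Compounds dissolved in DMSO were added to PPARg UAS-bla HEK293H cells for 17 h at 37C, and reporter expression was quantified by fluorescence intensity after 1 h with LiveBLAzer B/G FRET substrate.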

[10] = molecular target: Peroxisome proliferator-activated receptor gamma (Homo sapiens) (UniProt P37231); assay: qHTS assay to identify small molecule antagonists of the peroxisome proliferator-activated receptor gamma (PPARg) signaling pathway (AID 743191; calls by dose curve; note: series mostly up to about 63 µM; nearly all actives have a fitted effect of over 30% in size)
Method in brief: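 GeneBLAzer PPARg UAS-bla HEK293H cells, 5 h post-plating, exposed to compounds 17 h at 37C. LiveBLAzer B/G FRET substrate added for 1 h at room temperature; beta-lactamase reporter read by fluorescence intensity.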

[11] = qHTS assay to identify small molecule antagonists of the peroxisome proliferator-activated receptor gamma (PPARg) signaling pathway - cell viability counter screen (AID 743194); note: nearly all actives have a fitted effect of over 55% in size
Method in brief: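 Cytotoxicity counter screen in PPARg-bla HEK293H cells, same wells as reporter assay. Compounds plus 50 nM rosiglitazone (final) for 17 h at 37 C, then viability read by CellTiter-Glo luminescence.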

[12] = qHTS assay for small molecule agonists of the antioxidant response element (ARE) signaling pathway (AID 743202; active = well fitted activation curve with a large enough effect in the signal ratio in the repeat runs, not every such curve was filed as active; the % refers to the signal ratio; note: potency is the fitted concentration of half-maximal effect)
Method in brief: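 ARE-bla HepG2 cells (beta-lactamase reporter under the antioxidant response element), plated 5 hours, then exposed to compounds 16 hours at 37 C. LiveBLAzer B/G FRET substrate added for 2 hours at room temperature; fluorescence intensity read.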

[13] = qHTS assay for small molecule agonists of the antioxidant response element (ARE) signaling pathway - cell viability counter screen (AID 743203; calls by dose curve; note: nearly all actives have a fitted effect of over 55% in size)
Method in brief: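 Following 16 hrs of compound treatment at 37C, HepG2 cells with an ARE-controlled beta-lactamase gene were lysed with CellTiter-Glo. Luminescence was read after 30 min at room temperature.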

[14] = qHTS assay for small molecule activators of the heat shock response signaling pathway - cell viability counter screen (AID 743209); note: nearly all actives have a fitted effect of over 50% in size
Method in brief: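 Readout: CellTiter-Glo luminescence, 30 min at room temperature. System: HSE-bla HeLa cells, 1500/well, plated overnight. Treatment: compounds in DMSO, 5 h at 37 C.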

[15] = qHTS assay for small molecule activators of the heat shock response signaling pathway (AID 743210; active = well fitted activation curve with a large enough effect in the signal ratio in the repeat runs, with a control signal flat, not every such curve was filed as active; the % refers to the signal ratio; note: potency is the fitted concentration of half-maximal effect; for activation: series mostly up to about 63 µM)
Method in brief: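 HSE-bla HeLa cells (beta-lactamase reporter under heat shock response elements), plated overnight, then exposed to compounds 5 h at 37 C; LiveBLAzer B/G FRET substrate added, 2.5 h at room temperature, fluorescence intensity read.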

[16] = molecular target: Estrogen receptor (Homo sapiens) (UniProt P03372); assay: qHTS assay to identify small molecule agonists of the estrogen receptor alpha (ER-alpha) signaling pathway (AID 743075; calls by dose curve;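 note: HEK293 GripTite cells with ER-alpha and UAS-driven beta-lactamase reporter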)
[17] = molecular target: Estrogen receptor (Homo sapiens) (UniProt P03372); assay: qHTS assay to identify small molecule agonists of the estrogen receptor alpha (ER-alpha) signaling pathway using the BG1 cell line (AID 743079); note: nearly all actives have a fitted effect of over 20% in size; note: potency is the fitted concentration of half-maximal effect
[18] = qHTS assay to identify small molecule antagonists of the estrogen receptor alpha (ER-alpha) signaling pathway using the BG1 cell line (AID 743080; calls by dose curve;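 note: BG1 cells stimulated with 17beta-estradiol alongside compound; series mostly up to about 70 µM; nearly all actives have a fitted effect of over 25% in size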)
Method in brief: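 BG1-Luc-4E2 cells (endogenous full-length ER-alpha, 4xERE luciferase) hormone-starved 5 days in charcoal-stripped FBS, plated 4,000/well for 24 h, then compound plus 17beta-estradiol for 21.5 h at 37 C; ONE-Glo luminescence read.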

Sequence of Aryl hydrocarbon receptor (Homo sapiens) (P35869 whole entry, looked up): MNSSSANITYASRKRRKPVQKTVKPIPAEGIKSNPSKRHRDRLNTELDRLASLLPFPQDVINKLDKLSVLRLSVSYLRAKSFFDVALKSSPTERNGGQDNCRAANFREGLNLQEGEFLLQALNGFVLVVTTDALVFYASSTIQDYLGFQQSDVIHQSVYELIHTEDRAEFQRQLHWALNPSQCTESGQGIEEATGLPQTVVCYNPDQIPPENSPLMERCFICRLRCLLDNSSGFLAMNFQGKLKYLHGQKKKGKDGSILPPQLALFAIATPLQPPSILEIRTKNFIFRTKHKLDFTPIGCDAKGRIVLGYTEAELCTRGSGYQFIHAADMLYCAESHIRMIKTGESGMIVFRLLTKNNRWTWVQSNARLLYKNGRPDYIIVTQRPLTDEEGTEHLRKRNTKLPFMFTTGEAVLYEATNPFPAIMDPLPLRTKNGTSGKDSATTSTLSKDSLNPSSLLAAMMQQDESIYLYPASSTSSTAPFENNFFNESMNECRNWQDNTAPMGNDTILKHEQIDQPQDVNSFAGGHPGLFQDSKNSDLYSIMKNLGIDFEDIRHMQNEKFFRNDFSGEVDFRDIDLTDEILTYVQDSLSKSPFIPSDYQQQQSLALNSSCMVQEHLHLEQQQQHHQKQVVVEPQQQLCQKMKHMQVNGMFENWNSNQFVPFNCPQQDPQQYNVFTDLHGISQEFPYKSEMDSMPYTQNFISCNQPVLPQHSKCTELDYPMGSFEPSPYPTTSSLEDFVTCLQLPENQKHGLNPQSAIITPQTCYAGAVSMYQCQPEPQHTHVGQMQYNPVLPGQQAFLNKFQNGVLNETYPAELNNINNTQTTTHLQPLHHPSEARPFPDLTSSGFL
Sequence of Aromatase (Homo sapiens) (P11511 whole entry, looked up): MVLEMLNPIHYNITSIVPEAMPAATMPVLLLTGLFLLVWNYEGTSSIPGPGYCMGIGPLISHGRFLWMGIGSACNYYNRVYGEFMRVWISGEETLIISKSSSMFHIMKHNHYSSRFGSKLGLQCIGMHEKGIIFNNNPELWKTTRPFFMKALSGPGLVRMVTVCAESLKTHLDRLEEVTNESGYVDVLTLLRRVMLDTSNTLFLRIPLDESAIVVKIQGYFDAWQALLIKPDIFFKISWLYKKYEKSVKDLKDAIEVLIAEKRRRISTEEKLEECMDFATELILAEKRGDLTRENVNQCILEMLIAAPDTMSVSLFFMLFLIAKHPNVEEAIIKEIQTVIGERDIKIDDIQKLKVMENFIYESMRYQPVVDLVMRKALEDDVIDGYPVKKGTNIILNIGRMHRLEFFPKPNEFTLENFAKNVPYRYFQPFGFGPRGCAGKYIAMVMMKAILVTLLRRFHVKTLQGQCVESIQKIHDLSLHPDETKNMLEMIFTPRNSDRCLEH
Sequence of Estrogen receptor (Homo sapiens) (P03372 whole entry, looked up): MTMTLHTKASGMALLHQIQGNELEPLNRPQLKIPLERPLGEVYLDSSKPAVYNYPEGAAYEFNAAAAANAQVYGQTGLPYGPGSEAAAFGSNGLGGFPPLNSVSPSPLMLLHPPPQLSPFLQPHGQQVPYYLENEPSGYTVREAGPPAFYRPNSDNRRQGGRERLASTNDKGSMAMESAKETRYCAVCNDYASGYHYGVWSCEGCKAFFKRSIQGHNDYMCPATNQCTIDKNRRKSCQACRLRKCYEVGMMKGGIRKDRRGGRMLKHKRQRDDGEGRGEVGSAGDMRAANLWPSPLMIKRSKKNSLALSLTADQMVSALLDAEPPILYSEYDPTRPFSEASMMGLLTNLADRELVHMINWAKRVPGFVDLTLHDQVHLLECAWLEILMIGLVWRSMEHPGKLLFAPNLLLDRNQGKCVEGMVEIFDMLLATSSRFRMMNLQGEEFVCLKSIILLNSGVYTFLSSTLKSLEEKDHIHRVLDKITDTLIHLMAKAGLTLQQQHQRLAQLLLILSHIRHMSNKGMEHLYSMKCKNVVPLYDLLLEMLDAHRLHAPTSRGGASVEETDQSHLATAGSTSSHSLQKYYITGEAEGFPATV
Sequence of Peroxisome proliferator-activated receptor gamma (Homo sapiens) (P37231 whole entry, looked up): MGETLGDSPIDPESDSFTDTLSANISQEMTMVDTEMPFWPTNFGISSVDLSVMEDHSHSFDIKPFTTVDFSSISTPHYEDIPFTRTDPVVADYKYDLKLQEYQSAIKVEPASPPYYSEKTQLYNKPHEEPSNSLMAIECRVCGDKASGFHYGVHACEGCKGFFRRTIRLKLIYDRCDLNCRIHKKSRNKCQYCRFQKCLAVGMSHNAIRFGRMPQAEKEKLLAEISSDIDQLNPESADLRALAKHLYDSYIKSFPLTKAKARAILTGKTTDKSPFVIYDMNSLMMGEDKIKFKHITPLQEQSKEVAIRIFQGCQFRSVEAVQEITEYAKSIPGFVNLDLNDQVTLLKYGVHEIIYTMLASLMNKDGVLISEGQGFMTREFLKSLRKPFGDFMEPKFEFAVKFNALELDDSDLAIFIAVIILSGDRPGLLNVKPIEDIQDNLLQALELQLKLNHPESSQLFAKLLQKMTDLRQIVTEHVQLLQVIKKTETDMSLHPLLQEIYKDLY

Compound	Potency [1]	Potency [2]	Potency [3]	outcome [4]	Potency [5]	Potency (Aromatase (Homo sapiens))	Potency [6]	Potency [7]	outcome [8]	outcome [9]	outcome [10]	outcome [11]	Potency [12]	outcome [13]	outcome [14]	Potency [15]	Potency [16]	Potency [17]	Potency [18]
O=C1CCC(N2C(=O)c3ccccc3C2=O)C(=O)N1 (stereo not drawn)	inactive	inactive	inactive	inactive	inactive	inactive	inactive	inactive	inactive	inactive	inactive	inactive	inactive	inactive	inactive	inactive			
CC1CCC(C(C)C)C(O)C1 (stereo not drawn)	inactive	inactive	inactive	inactive	inactive	inactive	inactive	inactive	inactive	inactive	inactive	inactive	inactive	inactive	inactive				
OCC(CO)(CBr)CBr	inactive	inactive	inactive	inactive	inactive	inactive	inactive	inactive		inactive	inactive	inactive	inactive	inactive	inactive	inactive			
OC[C@H]1O[C@@](CO)(O[C@H]2O[C@H](CO)[C@@H](O)[C@H](O)[C@H]2O)[C@@H](O)[C@@H]1O	inactive	inactive	inactive	inactive	inactive	inactive	inactive	inactive		inactive	inactive	inactive	inactive	inactive		inactive	inactive	inactive	inactive
CCCCCCCCCCCCCCO	inactive	inactive	inactive	inactive	inactive	inactive	inactive	inactive		inactive	inactive	inactive	inactive	inactive		inactive	inactive	inactive	inactive
CC(=O)CC(=O)Nc1ccccc1	inactive	inactive	inactive	inactive	inactive	inactive	inactive	inactive	inactive		inactive	inactive		inactive	inactive	inactive			
Cc1ccc(N(C)C)cc1	inactive	inactive	inactive	inactive	inactive	inactive	inactive	inactive and 68.6 µM (active)			inactive	inactive	inactive	inactive	inactive		inactive	61.1 µM (active)	inactive
CCCCC(CC)COC(=O)CCCCC(=O)OCC(CC)CCCC (stereo not drawn)	inactive	inactive	inactive	inactive	inactive	inactive	inactive	inactive			inactive	inactive	inactive	inactive	inactive	inactive	inactive	inactive	inactive
CC(=O)OCC(=O)[C@@]12N=C(C)O[C@@H]1C[C@H]1[C@@H]3CCC4=CC(=O)C=C[C@]4(C)[C@H]3[C@@H](O)C[C@@]12C	inactive	inactive	inactive	inactive	inactive	inactive	inactive		inactive		inactive	inactive		inactive		inactive	inactive	16.8 µM (active)	
CC1CCC2CC1C2(C)C (stereo not drawn)	inactive	inactive	inactive	inactive	inactive	inactive	inactive	inactive	inactive	inactive	inactive	inactive	inactive	inactive		inactive			
C[C@H]1C[C@H]2[C@@H]3CCC4=CC(=O)C=C[C@]4(C)[C@@]3(F)[C@@H](O)C[C@]2(C)[C@@]1(O)C(=O)CO	inactive	inactive	inactive	inactive	inactive	inactive	inactive	inactive	inactive			inactive	inactive	inactive	inactive	inactive			
C=CCNC(N)=S	inactive	inactive	inactive	inactive	inactive	inactive	inactive	inactive		inactive	inactive	inactive	inactive	inactive	inactive	inactive			
C[Si](O[Si](C)(C)C)O[Si](C)(C)C	inactive	inactive	inactive	inactive	inactive	inactive	inactive	inactive		inactive	inactive	inactive	inactive	inactive	inactive	inactive			
CCCSc1ccc2nc(NC(=O)OC)[nH]c2c1	452 nM (active)			inactive	inactive	inactive	inactive	4.52 µM (active) and 34.4 µM (active)				inactive	inactive	inactive	inactive	16.7 µM (active)			
COCCCOc1ccnc(CS(=O)c2nc3ccccc3[nH]2)c1C (stereo not drawn)	inactive	48.4 µM (active)	inactive	inactive	inactive	inactive	inactive	9.44 µM (active) and 3.05 µM (active)				inactive	6.09 µM (active)	inactive	inactive	inactive			
CC1=C(C)S(=O)(=O)CCS1(=O)=O	inactive		inactive	inactive	inactive	inactive	inactive	inactive	inactive			inactive	1.09 µM (active)	inactive		inactive	inactive	inactive	inactive
C=C(C)C(=O)OCCOCCOCCOC(=O)C(=C)C	inactive	inactive	inactive	inactive	inactive	inactive	inactive	inactive		inactive		inactive		inactive	inactive	inactive			
CC1=CC(=O)NS(=O)(=O)O1	inactive	inactive	inactive	inactive	inactive	inactive	inactive	inactive				inactive	inactive	inactive		inactive			
C#C[C@]1(O)CC[C@H]2[C@@H]3CCC4=CC(=O)CC[C@@H]4[C@H]3CC[C@@]21C				inactive	inactive	inactive	inactive	inactive	inactive	inactive	inactive	inactive	24.3 µM (active)	inactive	inactive	inactive			inactive
O=C(O)c1cc(=O)c2c(OCC(O)COc3cccc4oc(C(=O)O)cc(=O)c34)cccc2o1				inactive	inactive	inactive	inactive	inactive	inactive		inactive	inactive	inactive	inactive	inactive	inactive	inactive	inactive	inactive
CC(C)CC(=O)CC(C)C	inactive	inactive	inactive	inactive	inactive							inactive	inactive	inactive		inactive			
CCCCC(CC)COC(=O)C(C#N)=C(c1ccccc1)c1ccccc1 (stereo not drawn)	inactive		inactive		inactive	inactive	inactive	inactive	inactive			inactive		inactive	inactive	inactive			
CN(C)CCC(c1ccc(Cl)cc1)c1ccccn1 (stereo not drawn)	24.4 µM (active) and 30.6 µM (active)	48.7 µM (active) and 48.6 µM (active)	inactive	inactive	inactive			inactive				inactive		inactive	inactive	inactive			
OCc1cccnc1	inactive		inactive	inactive	inactive	inactive	inactive	inactive	inactive			inactive	inactive	inactive	inactive	inactive	inactive	inactive	inactive
Nc1ccccc1[N+](=O)[O-]	inactive	inactive	inactive	inactive	inactive	inactive	inactive	inactive			inactive	inactive	inactive	inactive	inactive	inactive			
